Compound activity as filed in PubChem.
Sampled rows, rich in hits. Any-hit rate of the full collection: about 2.2%.
Mito fusion yeast: blocks mitochondrial division or promotes mitochondrial fusion | S. cerevisiae fusion-defective mutant growth rescue, CellTiterGlo 48 h | Potency, µM (series often up to 46.1 µM), hits mostly activators | 320,000 compounds, 0.23% hits | AID 485298; further: nearly all actives have a fitted effect of over 45% in size
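Growth-rescue viability read-out: after 48 h at the non-permissive 37C in glycerol/ethanol YPEG, yeast mitochondrial fusion mutants are measured by CellTiterGlo luminescence; compounds (23 nl pinned per well) restoring growth score as division inhibitors or fusion activators.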
TDP-43 yeast inh: rescues yeast growth from TDP-43 toxicity; TDP-43 expressing yeast growth rescue, BacTiter-Glo, 24 h; Potency, µM (series often up to 46.1 µM), hits mostly activators; 410,000 compounds, 1.8% hits; AID 652104; further: nearly all actives have a fitted effect of over 50% in size
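Cell-based yeast growth screen: TDP-43 expression induced in galactose, inoculum OD600=0.02 after raffinose pregrowth to mid-log. Read-out BacTiter-Glo luminescence at 24 hr, 30 deg C; inhibition of toxicity seen as signal increase.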
FUS yeast rescue: suppressors of FUS proteinopathy in yeast | 390,000 compounds, 0.24% hits | Potency, µM (titrated, usually from 76.6 µM), hits mostly activators | S. cerevisiae FUS-expressing, growth rescue, OD600, 24 h; further: nearly all actives have a fitted effect of over 55% in size
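Cultures pregrown in 2.5% raffinose medium are shifted to minimal medium containing 2% galactose to express toxic FUS. Compounds are tested at several concentrations. After 24hr at 30C, growth is quantified at 600 nm absorbance.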
Abeta rescue: compounds reversing amyloid beta toxicity in yeast; yeast expressing A-beta42, growth rescue, OD600, 48 h; response scale: 0% DMSO, 100% iron-clioquinol control; Potency, µM (doses to about 46.1 µM), usual class: activators; 410,000 compounds, 0.063% hits; AID 1347071; further: nearly all actives have a fitted effect of over 55% in size
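Yeast A-beta toxicity model in growth medium with pinned compounds, 48 h at 30 C; growth read as absorbance at 600 nm. Normalized to FeCl3/clioquinol equimolar mix (positive) and DMSO (negative).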
aSyn rescue: rescues yeast growth from alpha-synuclein toxicity; Yeast expressing alpha-synuclein, growth rescue, BacTiter-Glo, 24 h; Potency, µM (highest dose often 46.1 µM), usual class: activators; 370,000 compounds, 0.14% hits; further: nearly all actives have a fitted effect of over 65% in size
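Screening used galactose-induced yeast with toxic alpha-synuclein levels, exposed to compound for 24 hr at 30 deg C. Cell growth, read with BacTiter-Glo luminescence, gave the measured signal.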
Hits are given with their value; n = inactive; u = inconclusive; x = no result given. The call rests on the fitted dose curve; in most records, active means well fitted curve in the direction sought with a large enough effect; inconclusive means small, poorly fitted or top-dose-only effect, or another doubt; inactive means no such curve, though single readings can be large; an effect the other way counts as inactive or inconclusive.

SMILES	Mito fusion yeast	TDP-43 yeast inh	FUS yeast rescue	Abeta rescue	aSyn rescue
Cc1nc(-c2cccc(NC(=O)c3ccc(Br)o3)c2)cs1	n	11.2µM	n	n	n
Cc1ccccc1OCC(=O)NCC(=O)OCC(=O)c1ccc(-c2ccccc2)cc1	x	x	x	x	n
Cc1cc2c(s1)c1cnn(Cc3cc(F)c(F)cc3F)c(=O)c1n2C	x	x	n	x	x
Cc1nc2n(c(=O)c1CCN1CCC(c3noc4cc(F)ccc34)CC1)CCC[C@H]2O	x	x	x	x	n
O=C(CSc1nc2ccccc2c(=O)n1-c1ccccc1)NCc1ccc2c(c1)OCO2	n	n	n	n	n
COc1cc(NC(=O)c2ccc(NC(=O)N3CCSc4ncccc43)cc2)cc(OC)c1	x	n	n	n	x
CCCOc1ccc(C2(C(=O)O)CCCC2)cc1	n	12.6µM	n	n	n
NC(=NC(=O)c1ccc(Cl)cc1)N1N=CCC1c1ccccc1 (stereo unspecified)	n	u	n	n	n
Cc1ccc(NC(=O)CC(=O)Nc2ccc(C)cc2C)c(C)c1	n	n	n	n	n
Cc1[nH]nc(Nc2ccc(C(C)C)cc2)c1[N+](=O)[O-]	n	13µM	n	n	n
O=C(NCC1CCCO1)c1ccc(-c2ccccc2Cl)o1 (stereo unspecified)	n	20µM	n	n	n
Cc1cccc(NS(=O)(=O)c2ccc3c(c2)OCC(C(=O)N2CCCC2)O3)c1C (stereo unspecified)	x	n	n	n	x
Cc1ccc(-c2csc(NC(=O)C3=COCCO3)n2)cc1	n	u	n	n	n
Cc1cc(C)cc(NS(=O)(=O)c2ccc(-c3cnc(C4CC4)o3)cc2)c1	n	u	u	n	u
O=C(C1CCCN(S(=O)(=O)c2cccc3nsnc23)C1)N1CCN(c2ccccc2)CC1 (stereo unspecified)	x	n	n	n	x
Cc1cccc(-n2nc([N+](=O)[O-])c(=NCc3cccnc3)n2O)c1	n	u	n	n	n
N/C(Cc1ccc([N+](=O)[O-])cc1)=N\OC(=O)c1ccc2ccccc2c1	n	11µM	n	n	n
Nc1ccc2c(c1)OCCOCCOCCOCCOCCO2	n	n	n	n	n
Cc1nc(N2CCCC2)ncc1C(=O)NCc1ccccc1Cl	x	35.5µM	n	n	x
O=c1c2c3c(sc2nc2n1CCCCC2)CCCC3	n	13µM	n	n	n
Nc1cc2c(cc1C(=O)c1ccccc1F)OCCO2	n	18µM	n	n	n
Cc1ccc(Cc2c(-c3ccc(C)cc3)nc3ccc(Cl)cn23)cc1	x	25µM	n	n	n
COc1ccc(-c2ccc(CN3C(C(C)C)C(=O)N(Cc4cn(CCC5OCCO5)nn4)CCS3(=O)=O)cc2)cc1 (stereo unspecified)	x	35µM	u	n	n
O=[N+]([O-])c1ccc(Sc2cccc[n+]2[O-])c2nonc12	n	u	n	n	0.562µM
CCCCn1c(=O)c(-c2ccccc2)c(O)c2ccccc21	n	18µM	n	n	n
SMILES	Mito fusion yeast	TDP-43 yeast inh	FUS yeast rescue	Abeta rescue	aSyn rescue
CCc1ccccc1N(C)C(=O)c1cn(CC(C)C)c(=O)c2cc(OC)c(OC)cc12	x	n	n	n	x
CCOc1ccc(-n2cc(-c3ccccc3)c3c(NC4CCCC4)ncnc32)cc1	x	u	n	n	x
COc1ccc(NC(=O)Cn2c(=O)n(-c3cccc(C)c3)c(=O)c3c2c2cc(C)ccc2n3C)cc1Cl	x	n	n	n	x
CC(C)N(Cc1nnc(-c2ccccc2Cl)o1)C(=O)COc1cccc(Cl)c1	x	n	n	n	n
CC(=O)N(C(C)=O)c1ncnc2c1c(-c1ccc(Cl)cc1)nn2C(C)(C)C	n	n	n	n	n
CCc1nc(NCc2ccc3c(c2)OCO3)c2oc3ccccc3c2n1	n	11.2µM	n	n	n
CCOc1ccc(N=C2SC(C(=O)Nc3ccccc3C#N)C(N)=C2C(=O)Nc2ccc(Cl)cc2)cc1 (stereo unspecified)	n	n	35µM	n	n
c1ccc(CSc2nnc(-c3cccnc3)o2)cc1	n	14.1µM	n	n	n
NC(=O)COc1ccc(/C=C2\C(=O)ON=C2c2ccccc2)cc1	n	22µM	x	n	16µM
CCC[C@H]1[C@@H](NC(=O)c2cccc(Cl)c2)CC[C@@]23CCCN2C(=O)CCC[C@@H]13	x	x	n	x	x
CCc1ccccc1NC(=O)Cn1c(=O)n(Cc2ccco2)c(=O)c2ccccc21	x	n	n	n	x
CCCCNC(=O)C1CCCN1C(=O)NCc1ccccc1OC (stereo unspecified)	x	x	n	x	x
COc1cc(-c2cc(OC)c3c(C)oc(C)c3c(=O)c2)ccc1OC(=O)c1cccc(Cl)c1	x	20µM	u	n	x
COc1ccc(NC(=O)c2cnc3cc(C)ccn3c2=O)c(OC)c1	x	n	n	n	x
COc1ccc(Nc2ccc3cc(S(=O)(=O)N4CCCC4)ccc3n2)cc1OC	x	n	u	n	x
Cc1cccc2sc(N(Cc3cccnc3)C(=O)CCc3ccccc3)nc12	x	u	u	n	x
CCCC[C@H](C(=O)N(C)c1ccccc1)[C@@H](O)c1ccc(C(C)=O)cc1	x	x	n	x	x
COc1ccccc1C(=O)COC(=O)c1cccc(-n2cnnn2)c1	n	n	n	n	n
CN(C(=S)Oc1ccc(C(=O)Nc2ccccc2)cc1)c1ccccc1	u	13µM	x	n	n
Cc1cc(C(=O)C(C)Sc2cccc[n+]2[O-])c(C)n1-c1ccc(Cl)cc1 (stereo unspecified)	n	u	n	n	2.82µM
CCC1=Nc2cc(C(=O)NCc3ccco3)ccc2Sc2ccccc21	u	u	n	n	n
O=c1[nH]c2ccccc2c(O)c1-c1ccccc1	n	n	n	n	n
Cc1ccc(S(=O)(=O)N2CCN(C(=O)c3ccc4c(c3)OCO4)CC2)cc1	n	n	n	n	n
CCOc1ccc(-n2c(C)cc(C(=O)CCl)c2C)cc1	n	8.91µM	n	n	n
NC(=S)NN=Cc1nccc2ccccc12	x	n	n	u	20µM
SMILES	Mito fusion yeast	TDP-43 yeast inh	FUS yeast rescue	Abeta rescue	aSyn rescue
O=C(/C=C/c1ccc2c(c1)OCCO2)c1ccccc1	n	15.8µM	n	n	n
COc1cc(S(=O)(=O)NCc2ccccc2)ccc1Br	n	13µM	x	n	n
O=C(NNC(=O)c1ccccc1F)c1ccc(-c2ccccc2Cl)o1	x	22µM	n	n	n
CCN(CC)C(=S)SCC(=O)Nc1cccc(C(F)(F)F)c1	x	13µM	n	n	n
Cc1cccc(CNC(=O)C2CCN(S(=O)(=O)c3ccc4c(c3)CCCN4C(=O)C3CCC3)CC2)c1	x	n	28µM	n	x
CCNc1ccc(Br)cc(C(=O)/C=C/c2c(Cl)cccc2Cl)c1=O	n	n	u	n	n
CCC[C@H]1[C@@H](NC(=O)C(c2ccccc2)c2ccccc2)CC[C@@]23CCCN2C(=O)CCC[C@@H]13	x	x	n	x	x
Cc1cccc(CNC(=O)c2ccc3c(c2)N(C)CCS3)c1	n	u	n	n	n
CC(C)N(C(=O)[C@H]1C[C@H](CC(=O)NCc2ccco2)C(=O)N2CCc3c([nH]c4cc(-c5ccco5)ccc34)[C@]12C)C(C)C	x	13µM	u	n	u
